Most compounds without a hit are left out; they make up all but 2.3% or so of the library.
MBD2 DNA inh – inhibitors of MBD2 binding to methylated DNA, primary screen, biochemical, TR-FRET, DNA-binding domain, human. Methyl-CpG-binding domain protein 2 (Homo sapiens), Q9UBB5. MBD2 binding to methylated oligonucleotide. inhibition, % at 4.4 µM. 0.31% of 370,000 active. AID 686964, 2013; in the data active = inhibition above about 13%
Target sequence (Q9UBB5 whole entry, looked up, the tested form may be a part): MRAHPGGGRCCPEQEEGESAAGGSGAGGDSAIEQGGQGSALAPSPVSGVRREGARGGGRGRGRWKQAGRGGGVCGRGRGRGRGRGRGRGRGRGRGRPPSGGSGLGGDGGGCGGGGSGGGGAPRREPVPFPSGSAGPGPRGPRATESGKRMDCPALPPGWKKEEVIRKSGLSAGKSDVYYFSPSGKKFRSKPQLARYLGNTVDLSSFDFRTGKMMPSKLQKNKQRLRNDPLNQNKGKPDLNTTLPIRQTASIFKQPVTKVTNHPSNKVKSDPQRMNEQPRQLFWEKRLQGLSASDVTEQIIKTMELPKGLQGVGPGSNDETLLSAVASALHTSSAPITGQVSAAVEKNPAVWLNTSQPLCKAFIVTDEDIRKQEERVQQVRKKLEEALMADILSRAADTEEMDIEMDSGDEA
LEDGF integ inh – blockers of LEDGF/p75-dependent integrase strand transfer – biochemical, TR-FRET, high throughput, primary screen; HIV-1 integrase (with human LEDGF/p75); TR-FRET IN-LEDGF/p75 DNA integration, Eu/Cy5; inhibition, % at 3.7 µM; 0.64% of 370,000 active; AID 743269, 2014;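 active = inhibition above the screen-wide mean plus 3 SD, cut at about 13% in these data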;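 note: signal is the Cy5 over europium emission ratio at 671 and 618 nm; 0% = plate median of compound wells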
UHRF1 MBD2 ctr – UHRF1 methylated DNA binding inhibitors, primary screen, counter-screen for MBD2 inhibitor project, biochemical, TR-FRET, human UHRF1, single concentration | AID 687016, 2013 | inhibition, % at 4.4 µM | UHRF1 binding to methylated oligo | 0.75% of 370,000 active | E3 ubiquitin-protein ligase UHRF1 (Homo sapiens), Q96T88; in the data active = inhibition above about 21%;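 note: UHRF1 SRA domain binding a hemimethylated CpG hairpin DNA probe; 0% = median of test compound wells and 100% = reference inhibitor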
PLCb3 inh – human PLC-beta3 inhibitors, primary screen, biochemical, fluorescence | Purified PLC-beta3, fluorogenic substrate | 0.18% of 370,000 active | inhibition, % at 12.2 µM | 1-phosphatidylinositol 4,5-bisphosphate phosphodiesterase beta-3 (Homo sapiens), Q01970; in the data active = inhibition above about 11%;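 note: 0% = median of compound wells on plate and 100% = full blocker control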
PLCg1 inh – PLC-gamma1 enzyme inhibitors, primary screen, biochemical, fluorescence, purified enzyme; AID 720700, 2013; inhibition, % at 12.2 µM; fluorogenic substrate; 1-phosphatidylinositol 4,5-bisphosphate phosphodiesterase gamma-1 (Homo sapiens), P19174; 0.84% of 370,000 active; in the data active = inhibition above about 9.5%
IN multimer act – HIV-1 IN multimer formation enhancers, counter-screen for LEDGF/p75 integration inhibitor project, biochemical, TR-FRET. shares compounds with LEDGF integ inh. TR-FRET HIV-1 integrase multimerization. activation, % at 7.7 µM. 17% of 2,000 active; in the data active = activation above about 8.9%
TR-FRET interf – TR-FRET optical interference artefacts, confirmation, artefact control for LEDGF/p75-dependent integration inhibitor project, biochemical, HIV-1 IN multimerization; shares compounds with LEDGF integ inh; TR-FRET optical interference counterscreen; inhibition, % at 7.7 µM; 2,000 tested, under 10 active; AID 1053135, 2014;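 active = inhibition above the mean over all tested compounds plus 3 SD, which no compound reached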;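 note: 0% = integrase with antibodies and DMSO and 100% = antibodies without integrase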
LEDGF integ conf – inhibitors of HIV-1 IN-LEDGF/p75 DNA integration, confirmation, biochemical, TR-FRET. shares compounds with LEDGF integ inh. TR-FRET LEDGF/p75-dependent HIV-1 integration. inhibition, % at 3.7 µM. 36% of 2,000 active; in the data active = inhibition above about 14%
Active calls of the source: *; nt = no result given; ! = a repeat was not active.

SMILES	MBD2 DNA inh	LEDGF integ inh	UHRF1 MBD2 ctr	PLCb3 inh	PLCg1 inh	IN multimer act	TR-FRET interf	LEDGF integ conf
O=C(CSc1nccc2ccccc12)N1CCN(c2ccccn2)CC1	-16	14*	-16	-176	-149	3	-16	-2
COc1ccccc1N(/N=C1\Sc2ccccc2C1=O)C(C)=O	-7	17*	-8	-10	1	0	-1	23*
O=C1/C(=C/c2ccco2)CCC1C1CCCC1 (centres undefined)	-2	0	18	-1	0	nt	nt	nt
COC(=O)C[C@H]1C[C@H]2c3cc(NC(=O)Cc4ccncc4)ccc3O[C@H]2[C@@H](CO)O1	-7	14*	-5	1	0	0	0	-5
O=C(CSc1nc2c(c(=O)[nH]1)CCCC2)N1CCOCC1	0	3	5	1	-2	nt	nt	nt
Cc1ccc(NC(=O)CN(c2ccccc2F)S(C)(=O)=O)cc1	4	21*	1	0	2	-2	12	-4
O=C(O)c1cc(-c2ccc(/C=C3\NC(=O)N(c4ccccc4)C3=O)o2)ccc1Cl	5	5	16	-16	-11	nt	nt	nt
COc1ccccc1-c1nnc2sc(COc3ccccc3)nn12	3	28*	-2	3	2	1	-3	7
c1ccc(Cn2c(SCC3CCC3)nnc2-c2cccnc2)cc1	-3	-2	0	3	2	nt	nt	nt
COc1ccc(C(=O)N2N=C3CC(C)(C)OCC3C2c2ccccc2)cc1 (centres undefined)	-4	66*	2	2	0	0	1	-7
COc1cc(C)cc(C(=O)O)c1C1=C(O)c2cccc(O)c2C(=O)C1=O	-2	18*	23*	-12	-4	13*	-65	19*
CC(NC1=CC(=O)c2cccnc2C1=O)C(O)c1ccccc1 (centres undefined)	-13	36*	2	-46	-27	4	-12	66*
O=C(COC(=O)c1cc(S(=O)(=O)N2CCOCC2)ccc1O)NCc1ccc2c(c1)OCO2	3	2	-3	-3	-1	nt	nt	nt
CC(C)N1CCCCC(NC(=O)c2ccc(-c3ccccc3)cc2)C1=O (centres undefined)	2	-2	0	0	2	nt	nt	nt
O=C(CCl)NC1CCCCN(Cc2ccc(OC(F)(F)F)cc2)C1=O (centres undefined)	0	-2	0	2	-2	nt	nt	nt
Cc1cc(NC(=O)CSc2nc(C(C)C)nc3sc(C)c(C)c23)no1	-6	4	4	1	0	nt	nt	nt
O=C1c2cc(CO)cc(O)c2C(=O)c2c(O[C@@H]3OC(CO)[C@@H](O)[C@@H](O)[C@@H]3O)cccc21 (some centres undefined)	-7	3	-4	-8	-4	nt	nt	nt
CCC(Sc1nc2ccccc2[nH]1)C(=O)Nc1cc(C)on1 (centres undefined)	-1	29*	2	-1	4	0	0	3
COc1ccc([C@H]2OC(=O)C[C@@H]2C(=O)N2CCN(c3ccccc3Cl)CC2)cc1OC	0	0	-1	-2	-4	nt	nt	nt
Cc1noc(C)c1C(=O)Nc1ccccc1-c1ccccc1	1	27*	0	2	-1	0	0	1
Cn1ccc2c(N(Cc3ccccc3)Cc3ccccc3)cc3c(c21)C1CCC3O1 (centres undefined)	-10	20*	-5	-206	-191	-1	4	-3
CC(C)(C)c1ccc(/C=N/Nc2nncn2N)cc1	1	39*	7	3	8	-1	5	-8
Cc1onc(-c2ccccc2Cl)c1C(=O)NC(C)c1ccccc1 (centres undefined)	2	-5	4	-2	0	nt	nt	nt
CC(c1cc(F)ccc1O)c1c[nH]c2ccccc12 (centres undefined)	1	2	0	-3	1	nt	nt	nt
Cc1nn(Cc2ccc(Cl)cc2Cl)c(C)c1NC(=O)c1ccc(COc2cc(Cl)ccc2Cl)o1	-2	24*	1	-2	-29	0	0	-7
SMILES	MBD2 DNA inh	LEDGF integ inh	UHRF1 MBD2 ctr	PLCb3 inh	PLCg1 inh	IN multimer act	TR-FRET interf	LEDGF integ conf
CN(CCOC(=O)c1occ2ccccc12)C1CN(Cc2cn(Cc3ccccc3Cl)nn2)S(=O)(=O)C1 (centres undefined)	3	-4	4	2	-1	nt	nt	nt
O=C1CC(Nc2ccc(N3CCOCC3)cc2)C(=O)N1c1ccccc1F (centres undefined)	-7	15*	-4	-54	-38	1	-7	0
O=CN/C=C/c1cc(O)ccc1O	1	24*	16	-323	-233	18*	-91	7
Cc1cc(O)c2c(c1)C(=O)c1cccc(O)c1C2=O	1	-3	2	-5	-5	nt	nt	nt
Oc1ccc(Oc2ccccc2F)c2cccnc12	0	6	11	-4	0	nt	nt	nt
O=C(O)CNCC1COc2ccccc2O1 (centres undefined)	1	2	2	6	-1	nt	nt	nt
N#Cc1nc(-c2cccc(Cl)c2)oc1N1CCC(C(N)=O)CC1	6	26*	1	-48	-37	0	-1	1
CCc1nnc(N/N=C/c2cc(C)c(C)cc2C)n1N	5	58*	4	-3	7	-2	11	-4
CCCNC(=O)C1(C)CCCN(C(=O)c2cc(C)nn2C(C)(C)C)C1 (centres undefined)	6	28*	0	2	-1	-4	18	0
Nc1ccc(N2CCN(CCCCN3C(=O)C4CCCN4C3=O)CC2)cc1 (centres undefined)	7	22*	10	-12	-10	-2	12	-4
O=C(c1cnn2c(C(F)F)cc(C3CC3)nc12)N1CCCC1	4	3	-2	-35	-25	nt	nt	nt
O=C(C1CCCN1S(=O)(=O)c1cccs1)N1CCc2ccccc2C1 (centres undefined)	7	3	4	-1	8	nt	nt	nt
